Source: PubChem BioAssay
FUS suppressor: suppressors of FUS proteinopathy in yeast; S. cerevisiae FUS-expressing, growth rescue, OD600, 24 h; Potency, µM (top dose mostly 76.6 µM), most hits filed as activators; actives 0.24% (n = 390,000);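 further: plate controls were DMSO vehicle for no effect and reference control for full effect; nearly all actives have a fitted effect of over 55% in size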
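Galactose (2%) drives FUS expression in yeast precultured in raffinose; seeding density OD 0.005. Test compounds incubated 24hr at 30C and 99% humidity before absorbance at 600 nm was measured.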
Abeta rescue: restores growth of yeast expressing A-beta42 peptide | yeast expressing A-beta42, growth rescue, OD600, 48 h; response scale: 0% DMSO, 100% iron-clioquinol control | Potency, µM (titrated, usually from 46.1 µM), actives largely listed as activators | actives 0.063% (n = 410,000); further: nearly all actives have a fitted effect of over 55% in size
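Yeast growth medium received pinned compounds, then yeast cells expressing toxic A-beta were added; plates incubated at 30 C for 48 hr. Growth read as absorbance at 600 nm, normalized to DMSO and equimolar FeCl3 plus clioquinol controls.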
aSyn yeast inh: inhibitors of alpha-synuclein toxicity in yeast. Yeast expressing alpha-synuclein, growth rescue, BacTiter-Glo, 24 h. actives 0.14% (n = 370,000). Potency, µM (highest dose often 46.1 µM), without a hit: top-dose growth rescue (activation), most hits filed as activators; further: % of control where 0% means no effect; nearly all actives have a fitted effect of over 65% in size
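Readout is rescue of growth in alpha-synuclein-expressing yeast, so inhibitors of toxicity appear as activators. Growth after 24 hr at 30 deg C in galactose medium is quantified by luminescence.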
TDP-43 yeast inh: inhibitors of TDP-43 toxicity in yeast | TDP-43 expressing yeast growth rescue, BacTiter-Glo, 24 h | Potency, µM (series often up to 46.1 µM), without a hit: at the highest dose growth rescue (activation), hits mostly activators | actives 1.8% (n = 410,000); further: % of control where 0% means no effect; nearly all actives have a fitted effect of over 50% in size
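Growth rescue of TDP-43-toxic yeast measured as ATP luminescence (BacTiter-Glo). Cells grown to mid-log in raffinose, induced in galactose at OD600=0.02, exposed to compound 24 hr at 30 deg C.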
Mito fusion yeast: mitochondrial division inhibition or fusion activation; S. cerevisiae fusion-defective mutant growth rescue, CellTiterGlo 48 h; Potency, µM (top dose mostly 46.1 µM), for inactives: at the highest dose growth rescue (activation), actives largely listed as activators; actives 0.23% (n = 320,000); further: % of control where 0% means no effect; nearly all actives have a fitted effect of over 45% in size
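Temperature-sensitive fusion-defective S. cerevisiae (e.g. fzo1-1, mgm1-5) were grown with compound in YPEG medium (3% ethanol, 3% glycerol) for 48 hours at 37C. Growth rescue was measured as viability by CellTiterGlo luminescence after 10 minutes at ambient.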
Numbers without * were called inactive; i = inactive; u = inconclusive; x = no result shown; [ ] = another dose, or the depositor's remark. The list is not random: actives were taken first. Their share in the collection is about 2.2%. The call rests on the fitted dose curve; in most records, active means well fitted curve in the direction sought with a large enough effect; inconclusive means small, poorly fitted or top-dose-only effect, or another doubt; inactive means no such curve, though single readings can be large; an effect the other way counts as inactive or inconclusive. Potency means the concentration at half of the fitted maximal effect.

SMILES | FUS suppressor | Abeta rescue | aSyn yeast inh | TDP-43 yeast inh | Mito fusion yeast
O=C1[C@@H]2C(c3ccccc3Cl)=NO[C@@H]2C(=O)N1Cc1ccccc1 | i | u | 2% | 14µM* | 0%
CC(C)C[C@@H]1COc2cc(Br)ccc2S(=O)(=O)N1Cc1cn(Cc2ccc(C(F)(F)F)cc2)nn1 | i | x | x | x | x
CCOc1ccccc1NC(=O)CSc1ccc(-c2ccco2)nn1 | i | i | -3% | u | -1%
O=C(Nc1nnc(-c2ccc3c(c2)CCCC3)o1)c1ccc(Cl)cc1Cl | i | u | u | 4µM* | u
CC(C)=CCC[C@](C)(O[C@@H]1O[C@H](CO[C@@H]2OC[C@@H](O)[C@H](O)[C@H]2O)[C@@H](O)[C@H](O)[C@H]1O)C1CC[C@]2(C)C1[C@H](O)CC1[C@@]3(C)CC[C@H](O[C@@H]4O[C@H](CO)[C@@H](O)[C@H](O)[C@H]4O)C(C)(C)C3CC[C@]12C (stereo not given in full) | 16µM* | i | 3% | 15% | x
N#Cc1ccccc1S(=O)(=O)N1CCN(C(=O)C2COc3ccccc3O2)CC1 (stereo not given) | x | i | 0% | 11% | 5%
N#CCC(=O)N/N=C/c1ccc(Sc2nc3ccccc3s2)o1 | 3.5µM* | i | 0% | u | 2%
c1ccc(-c2ccc3[nH]ccc3c2)cc1 | i | i | -27% | 13µM* | -3%
NC(=O)C1CCN(c2ncc(Br)cn2)CC1 | i | x | x | x | x
Cc1nc2ccc(Oc3ccccc3)cc2s1 | i | i | -1% | 28% | 0%
Cc1ccc(NC(=O)CCC(=O)N2CCSc3ccccc32)cc1Cl | i | i | x | -16% | x
N#Cc1cccnc1N1CCN(C(=O)c2ccc3c(c2)S(=O)(=O)c2ccccc2C3=O)CC1 | i | i | 0% | -18% | x
NC(=S)N/N=C/c1ccc(/C=N/NC(N)=S)cc1 | i | i | 1% | u | -4%
O=c1c2ccccc2nc(/C=C/c2ccc(Cl)cc2)n1CCO | i | i | 5% | 11µM* | 26%
COCCCNC(=O)Cc1c(C)c2c(cc(C)c3c(C(C)(C)C)coc32)oc1=O | 32µM* | i | -1% | 4% | u
CN(C(=O)c1ccc(NC(=O)Cc2cccc(NC(=O)C3CCCN(C(=O)C4CCCCC4)C3)c2)cc1)C1CCCC1 (stereo not given) | 28µM* | i | -2% | 10% | 3%
O=S(=O)(NC(=S)NC1CCCCC1)c1ccc(Br)cc1 | i | i | 11% | 20µM* | 10%
CCCc1c(C)c2cc(C)ccc2[nH]c1=O | i | i | 0% | 28% | 2%
O=C(Nc1cccc(C(F)(F)F)c1)c1cccnc1NCCO | i | i | 0% | 4% | -5%
Cc1nc([N+](=O)[O-])c(Br)n1CC(=O)c1ccc2ccccc2c1 | 14µM* | i | 1% | 16µM* | -4%
CC(=O)Nc1ccc(C(=O)CCl)cc1 | i | i | -23% | 10µM* | u
Cc1[nH]c2ccccc2c1C(c1ccccc1)c1ccc(Cl)s1 (stereo not given) | i | u | x | 35µM* | x
Fc1ccc(N/N=C/c2ccc(N3CCOCC3)cc2)c(F)c1 | i | i | 13% | 18µM* | 1%
CC(C)c1ccc(NC(=O)COC(=O)[C@@H]2CCCN2C(=O)c2cccs2)cc1 | u | i | 11% | 35µM* | x
CCOC(=O)c1c(N)sc2c(NC(C)=O)cccc12 | i | i | -2% | 7% | 0%
SMILES | FUS suppressor | Abeta rescue | aSyn yeast inh | TDP-43 yeast inh | Mito fusion yeast
COC(=O)c1cc(C)nc2c1c(=O)nc(SCc1c(C)cc(C)cc1C)n2C1CC1 | i | i | x | u | x
CSc1ccccc1OCc1cc(C(=O)NCc2cnc(C)cn2)no1 | i | i | 10% | 11µM* | 0%
COC(=O)[C@]12C[C@H](CC(=O)NCc3ccc(OC)c(OC)c3)C(=O)N(Cc3ccco3)C1=C[C@H](C1CCCC1)O[C@@H]2C | i | x | x | x | x
COC(=O)[C@]12C[C@H](CC(=O)NCc3cccc4ccccc34)C(=O)N(Cc3ccc(Cl)cc3Cl)C1=C[C@H](C(C)(C)C)O[C@@H]2C | i | x | x | x | x
C(=C\c1cnc2ccccc2n1)/c1ccc2c(c1)OCO2 | x | x | -7% | x | x
C=CCOc1ccc(/C=C/C(C)=N\O)cc1 | i | i | x | 10µM* | -2%
O=C(NCC1CCCO1)c1ccc(-c2ccccc2Cl)o1 (stereo not given) | i | i | 20% | 20µM* | -9%
CC(C)c1ccc(O)c(NC(=S)NC(=O)c2cccnc2)c1 | i | u | 1% | 27% | 0%
Cc1cccc(CCNC(=O)c2cnc3c(C)cccn3c2=O)c1 | i | i | x | 28µM* | x
CCN(C(=O)C(=O)c1c(C)[nH]c2ccccc12)c1ccccc1 | x | x | 0% | x | x
COc1ccc(OCC(=O)Nc2ccccc2N2CCN(C)CC2)cc1 | i | i | -5% | 12% | -10%
Cc1cccc(N2CCN(C(=O)COc3ccc4ccc(=O)oc4c3)CC2)c1C | i | i | 14% | u | u
COc1cc(NC(=O)c2cc(C)on2)cc(C(=O)Nc2cccc(C(F)(F)F)c2)c1 | i | i | 1% | 13µM* | -50%
COc1cc(Nc2nc(SCC(=O)c3ccc(Cl)c(Cl)c3)nc3ccccc23)cc(OC)c1 | i | i | x | 13µM* | x
O=C(Cc1ccccc1)n1nc(-c2ccco2)nc1SCc1ccccc1 | i | i | 0% | 11µM* | -1%
CCOC(=O)/C(=C\c1ccccc1)C(=O)c1cc(C(C)=O)c(Nc2ccccc2)s1 | i | i | 28% | -11% | 10%
Cc1ccc(Cl)cc1N1CCN(C(=O)CCS(=O)(=O)c2cc(Br)cc3c2N(C(=O)C2CC2)CC3)CC1 | i | i | x | 19% | x
Cc1cccc(NC(=O)Cn2cnc3ccc(S(=O)(=O)N4CCC(C)CC4)cc3c2=O)n1 | 35µM* | i | -8% | -8% | 3%
CC1=CC2=NC(=O)/C(=C\c3cccn3CCOc3cc(C)ccc3C)C(=N)N2O1 | i | i | 5% | 16µM* | u
CCOC(=O)c1nnn(-c2nonc2N)c1CSc1ccccc1 | i | i | 14% | u | 12%
CCCn1c(SCc2nc(-c3ccc(OC)cc3OC)no2)nnc1-c1ccc(Cl)cc1 | u | i | x | u | x
COc1cc(NC(=O)Cn2ncc3c([nH]c4ccc(C)cc43)c2=O)cc(OC)c1OC | i | i | x | 12% | x
N=C(N)SCCc1ccc(CCSC(=N)N)cc1 | x | x | u | x | 21µM*
Cc1oc(-c2ccccc2F)nc1CSCC(=O)N1CCN(c2ccccc2)CC1 | i | i | x | 32µM* | x
